Pf Dd2 inh: blocks in vitro growth of P. falciparum Dd2. AID 1347417. P. falciparum Dd2 growth, SYBR Green, 72 h. Potency, µM (series often up to 28.9 µM), for inactives: top-dose activity, negative = inhibition, usual class: inhibitors. 120,000 tested, 4.3% active; active means well fitted inhibition curve with a large enough effect;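 further: plate controls were DMSO vehicle for no effect and reference drug for full effect; nearly all actives have a fitted effect of over 65% in size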
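Readout: SYBR Green fluorescence, 485 nm excitation, 535 nm emission, after ~16 h lysis at 37C. Before that, Dd2-infected red cells (2.5% hematocrit) grew 72 h with compound, 29 uM top final concentration.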
The depositor's hits bear a star; i = inactive; [ ] = another dose, or the depositor's remark. The sample as a whole holds a higher share of hits than the screen did. Potency means the concentration at half of the fitted maximal effect.

SMILES | Pf Dd2 inh
O=S(=O)(c1ccc(Cl)s1)N1CCC(n2cnnc2C2CC2)CC1 | 0%
CCC1c2nccn2CCCN1C(=O)c1ccc2ncccc2c1 (centres undefined) | 11%
O=C(NCc1ccco1)N1CC(n2cc(COc3ccccc3)nn2)C1 | -12%
COc1cccc(CN2CCCCCNC(=O)[C@@H]3CCC[C@@H]32)c1 | i
Cc1ccc(CN2C(=O)NC3(CCCN(C(=O)c4ccc(F)c(Cl)c4)C3)C2=O)cc1 (centres undefined) | 7.1µM*
CCCOC(=O)c1c(NC(=O)c2nc3ncccn3n2)sc(C(N)=O)c1C | 3%
O=C1CC2CCN(C(=O)c3ccccc3)CC2CCN1 (centres undefined) | 21%[44.1 µM]
COc1ccc(N2CCN(C(=O)CSc3nc(-c4ccc(C(C)C)cc4)no3)CC2)cc1 | 0.28µM*
O=C(N1CCCCC1)N1CCN(C2CCNCC2)C(=O)C1 | 0%
CC[C@H]1CN(C(=O)C(C)(C)C)CC[C@H]1CC(=O)N1CCC(C(=O)OC)CC1 | -5%[44.1 µM]
COc1ccc(CC(=O)N2CCc3cc(OC)c(OC)cc3C2COc2ccc(F)cc2)cc1OC (centres undefined) | 11µM*
Cc1cc(NCC(C)n2ccnc2)n2nc(C)c(C)c2n1 (centres undefined) | -7%
COCCOC1CCOC2(CCN(C(=O)Cc3ccccc3)CC2)C1 (centres undefined) | -25%
COCC(=O)N1CCC2(CC1)OC(=O)N(CCOc1ccccc1)C2(C)c1cccnc1 (centres undefined) | -25%[44.1 µM]
COCCOC1CCN(C(=O)COc2ccccc2)CC1 | 3%
COCC1CN(C2CCC2)CC12CCN(C(=O)c1cccc(C#N)c1)CC2 (centres undefined) | -23%
CCOCC(=O)N1CCC2(CC1)CC(Cc1nc(-c3ccncc3)no1)CCO2 (centres undefined) | 4%
CCc1ccc(-c2nc3cc(NC(=O)c4ccc(C)c(C)c4)ccc3o2)cc1 | -12%
O=C(NCC1CC1)c1noc(-c2ccccc2F)n1 | i
Cn1c(=O)c2c(-c3ccccc3Cl)n(Cc3ccc(Cl)cc3)cc2n(C)c1=O | -24%
COc1ccc(CCNC(=O)c2cc3c(=O)[nH]c(C)cn3n2)cc1OC | i
Cc1ccc2c(c1)N1C(=O)OC[C@@H]1CCN(Cc1cccc(Cl)c1)C2 | -8%[44.1 µM]
CCCC(C)N1CC2(CCN(Cc3nnc(-c4ccccc4)o3)CC2)OC1=O (centres undefined) | -3%
C[C@]1(CO)[C@H]2Cc3sc(NC(=O)c4cccs4)nc3[C@@H](CC(=O)NCc3cccnc3)[C@]2(C)CC[C@H]1O | i
COCCNc1ccc2nnc(-c3cc(C#N)ccn3)n2n1 | 25%[44.1 µM]
SMILES | Pf Dd2 inh
Cc1ccc(C(=O)Nc2ccc3c(N4CCCCC4)ncnc3c2)cc1F | 6.3µM*
COc1ccccc1Cn1c(CNS(=O)(=O)c2c(C)cc(C)cc2C)nc2cccnc21 | 13µM*
CS(=O)(=O)N1CCC(C2CCN(Cc3ccncc3)C2)CC1 (centres undefined) | -2%
CCOc1ccc(CNC(=O)c2oc3c(c2C)-c2nn(Cc4cccc(Cl)c4)cc2CC3)cc1 | 11µM*
CCC(Cn1nnc2ccccc2c1=O)NC(=O)Nc1ccc(C)cc1 (centres undefined) | 17%
COc1ccc(CC(=O)NCc2cn[nH]c2-c2ccc(C)cc2)cc1 | -11%
Cc1ccc(S(=O)(=O)c2cn(C)c3cc(N4CCCC4)c(F)cc3c2=O)c(C)c1 | 10µM*
Cc1ccc(N2CCC3(CCCN3Cc3ccc4nsnc4c3)CC2)nn1 | 13µM*
Cc1cccc(CN2CCc3c(cc(C(=O)O)n3C)C2)c1 | i
COc1ccccc1NC(=O)NCc1cccn1Cc1ccccc1 | 0%
CCOc1ccc(CNC(=O)Cn2nc(N3CCN(c4ccccc4)CC3)ccc2=O)cc1 | -2%
COC(=O)[C@@H]1Cc2c([nH]c3ccccc23)[C@H]2C[C@@H](NCc3cccs3)C[C@@H](c3ccccc3F)N21 | -28%
COc1ccc(CCC(=O)N2CCn3c(nnc3[C@@H]3C[C@@H](O)CN3C(C)C)C2)cc1 | 29%
COc1ccc(NC(=O)Cn2ccn3nc4c(c3c2=O)CCCCC4)cc1 | 13%
CCN1CCCC2(Cc3ccccc3CN(C(=O)CCCC(=O)O)C2)C1 (centres undefined) | -9%
O=C(O)c1ccc2c(c1)CC(=O)N2Cc1ccc(F)cc1 | i
CC(C)NC(=O)C[C@@H]1c2nc(NC(=O)C3CCCCC3)sc2C[C@@H]2[C@](C)(CO)[C@H](O)CC[C@]21C | 10µM*
COc1ccc(-c2cc(N3CCCC(NC(=O)c4ccc5[nH]ccc5c4)C3)n[nH]2)cc1 (centres undefined) | 10µM*
CCC[C@H]1CN(Cc2ccccc2C#N)C[C@@H]1NS(C)(=O)=O | -6%
Cn1cnc(S(=O)(=O)N2CCC3(CC2)NCCc2c3[nH]c3ccccc23)c1 | -8%

Screens deposited in PubChem BioAssay by National Center for Advancing Translational Sciences (NCATS).
